Source: PubChem BioAssay
ELG1 DNA repair = ELG1-dependent DNA repair inhibition. HEK293T ELG1-luciferase reporter, luminescence, 16 h; DNA damage induced by 5-fluorouridine. Potency, µM (series often up to 46.1 µM), inactives show top-dose activity change, negative = inhibition, actives largely listed as inhibitors. 330,000 tested, 2.3% active; further: potency means the concentration at half of the fitted maximal effect; nearly all actives have a fitted effect of over 55% in size
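Luminescence from the luciferase reporter, measured 30 min after ONE-Glo reagent at room temperature, was the read-out. Beforehand, 2,000 cells per well were exposed for 16 hr at 37 °C to 5-fluorouridine together with compound or vehicle.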
DT40 TDP1 CPT = DT40-hTDP1 cell growth loss with CPT. chicken DT40 Tdp1-/-;hTDP1 cells + 20 nM CPT, ATP luminescence, 48 h. Potency, µM (titrated, usually from 46.2 µM), for inactives: at the top dose activity change, negative = growth inhibition, actives largely listed as inhibitors. 420,000 tested, 12% active; further: potency means the concentration at half of the fitted maximal effect; nearly all actives have a fitted effect of over 55% in size
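Cell growth measured by CellTiter-Glo luminescence after a minimum 48 h, 37 C compound exposure with 20 nM CPT in Tdp1-knockout DT40 cells stably expressing hTDP1, seeded 400/well; qHTS titration format.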
TDP1 cell noCPT = qHTS for Inhibitors of human tyrosyl-DNA phosphodiesterase 1 (TDP1): qHTS in cells in absence of CPT. DT40 Tdp1-/- hTDP1 cells, no CPT, ATP luminescence, 48 h. 420,000 tested, 15% active. Potency, µM (series often up to 46.2 µM), without a hit: at the top dose activity change, negative = growth inhibition, hits mostly inhibitors; further: potency means the concentration at half of the fitted maximal effect; nearly all actives have a fitted effect of over 55% in size
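Seeded 400 DT40-hTDP1 cells/well (vehicle DMSO, no 20 nM CPT); pinned compounds; ≥48 hr at 37 °C; CellTiter-Glo luminescence as viability measure.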
HT1080-NT tox = kills 2HG-producing HT-1080-NT fibrosarcoma cells; AID 686970; 360,000 tested, 1.6% active; Potency, µM (highest dose often 46.1 µM), without a hit: at the highest dose activity, negative = less viability, actives largely listed as cytotoxic; HT-1080-NT fibrosarcoma viability, CellTiter-Glo ATP luminescence, 48 h;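 further: NT is the 2HG producing partner of a matched IDH1 knockdown line; potency means the concentration at half of the fitted maximal effect; 0% = DMSO-treated cells and -100% = media-only wells without cells; nearly all actives have a fitted effect of over 55% in size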
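Toxicity toward the 2HG-producing NT line was scored as %Activity, normalised to DMSO and no-cell wells, from CellTiter-Glo luminescence after 48 hours' treatment.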
IL1B secr inh = inhibitors of inflammasome signaling (IL-1 beta secretion); THP-1 LPS/ATP IL-1B secretion, AlphaLISA, 16 h; active compounds read low; activity change, % at 57.5 µM; 360,000 tested, 4.7% active; AID 743279; in the data active means activity change below about -50%; inconclusive means mostly about -30% to -49%
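THP-1 cells pretreated 1 hr with compounds (up to 57.5 uM final), then stimulated with LPS (250 ng/mL final) plus ATP (1.25 mM final); secreted IL-1B measured by AlphaLISA after 16 hr, decreased signal indicating inhibition.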
HT1080 IDH1KD tx = toxicity to HT-1080 IDH1 knockdown cells (counter line); 360,000 tested, 2% active; Potency, µM (top dose mostly 46.1 µM), inactives show at the highest dose activity, negative = toxicity, hits mostly cytotoxic; HT-1080 IDH1 knockdown viability, ATP luminescence, 48 h; AID 686971;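 further: potency means the concentration at half of the fitted maximal effect; 0% = DMSO wells and -100% = cell-free medium wells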
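Luminescent ATP read-out (CellTiter-Glo, 10 min at room temperature) after 48 h compound exposure at 37 °C gave viability of IDH1-knockdown HT-1080 cells. Activity was normalised to DMSO and cell-free wells, then fitted as concentration-response curves.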
Numbers without * were called inactive; ? = inconclusive; nt = no result given; [ ] = dose if it differs, or a comment. Compounds with a hit are over-represented: about 19% of the library has one in this group of screens. Unless noted, the call rests on the fitted dose curve; in most records, active means well fitted curve in the direction sought with a large enough effect; inconclusive means small, poorly fitted or top-dose-only effect, or another doubt; inactive means no such curve, though single readings can be large; an effect the other way counts as inactive or inconclusive. Unless noted, on the % scale 0 is the no-effect control and ±100 the full control effect.

SMILES	ELG1 DNA repair	DT40 TDP1 CPT	TDP1 cell noCPT	HT1080-NT tox	IL1B secr inh	HT1080 IDH1KD tx
CCCN(CCC)c1nc(-c2ccccc2F)nc2ccccc12	nt	-4%	?	nt	nt	nt
Cc1ccc2oc(/N=C(\N)NC(=O)C3CC3)nc2c1	?	9.2µM*	4.6µM*	-14%	-20	?
CCc1ccc2oc(C(=O)Nc3ccccc3OC)cc(=O)c2c1	nt	-23%	-22%	nt	nt	nt
COc1ccc(NC(=O)Cc2coc3cc(C)c(C(C)C)cc23)cc1S(=O)(=O)N1CCOCC1	-21%	12µM*	12µM*	-11%	11	-26%
CCOc1cc(/C=C2/C(=N)N3C(=NC2=O)SN=C3S(C)(=O)=O)ccc1OC(=O)c1ccco1	10%	-5%	18%	-1%	2	-5%
Cn1nnnc1SCC(=O)N1c2ccccc2Sc2ccccc21	-6%	10µM*	15µM*	-2%	10	4%
COc1cccc(/C=N/NC(=O)C[n+]2ccccc2)c1OC	20%	-9%	-8%	21%	6	14%
CN(CC(=O)Nc1cccc(F)c1)C(=O)c1cc(S(=O)(=O)N(C)C)ccc1N1CCCC1	-9%	-23%	-16%	-6%	-8	1%
O=C(Nc1nnc(SCc2ccc(F)cc2)s1)c1ccc2c(c1)C(=O)N(c1ccccc1Cl)C2=O	0%	-20%	-7%	0%	10	28%
O=C(Cc1ccc(NC(=O)N2CCCCc3ccccc32)cc1)Nc1ccccc1Br	nt	?	21µM*	nt	nt	nt
Cc1ccc(NC(=O)C2(C)CCN2C(=O)Cc2ccccc2Cl)cc1C (stereo unspecified)	nt	-23%	?	0%	-20	0%
Cc1[nH]c2ccccc2c1C(=O)CN1CCN(C2CCCCC2)CC1	0%	nt	nt	nt	nt	nt
O=C(CN1CCSC1=O)Nc1ccc(N2CCOCC2)cc1	?	0%	-19%	5%	2	7%
Cc1ccc(Cl)cc1NC(=O)C(Cc1ccccc1)N1C(=O)C2C3CCC(C3)C2C1=O (stereo unspecified)	?	?	15µM*	-11%	-8	-5%
c1ccc(-c2nnc(N3CCN(c4ccccn4)CC3)c3ccccc23)cc1	13µM*	?	?	6%	-73*	-6%
Cc1ccc(NC(=O)c2cc3c(=O)[nH]c4ccccc4c3n2C)cc1F	nt	?	-26%	nt	nt	nt
Cc1cccc2c1-c1sc(C(=O)Nc3ccccc3N3CCN(C)CC3)cc1CO2	21µM*	18µM*	18µM*	?	-93*	-30%
Cc1cc(C(C)(C)C)cc(S(=O)(=O)Nc2cccc(C(=O)O)c2)c1C	-1%	-3%	-10%	13%	44	0%
CC(NCCC1(Cc2ccccc2Cl)CCOC(C)(C)C1)c1cccs1 (stereo unspecified)	?	23µM*	21µM*	-18%	-54*	?
Cc1cccc(C(O)C(O)c2cccc(C)n2)n1 (stereo unspecified)	nt	-1%	-1%	0%	-4	4%
CC(C)C(NC(=O)c1ccccc1)C(=O)N1CCN(C/C=C/c2ccccc2)CC1 (stereo unspecified)	-28%	?	?	2%	-22	1%
Cc1cc(C)n(-c2nc3ccccc3nc2N2CCN(c3cccc(C(F)(F)F)c3)CC2)n1	nt	18µM*	?	nt	nt	nt
CC(C)CC(=O)NC(NC(=S)Nc1cccc2cccnc12)C(Cl)(Cl)Cl (stereo unspecified)	?	8.2µM*	8.2µM*	?	-19	?
CCCN1CNc2c(c(=O)[nH]c(=S)n2CCc2ccc(Cl)cc2Cl)C1	nt	?	13µM*	-4%	nt	-7%
CCCn1c2ccccc2c2cnn(CC(=O)Nc3ccccc3OC)c(=O)c21	nt	23µM*	15µM*	nt	nt	nt
SMILES	ELG1 DNA repair	DT40 TDP1 CPT	TDP1 cell noCPT	HT1080-NT tox	IL1B secr inh	HT1080 IDH1KD tx
COc1ccc(CCNC(=O)CSc2nc(=O)n3cc(C)ccc3n2)cc1OC	15%	0%	-2%	1%	6	2%
COc1cc2sc3cc(NCC[C@@H]4CCCN4C)ccc3c(=O)c2cc1OC	?	?	?	-3%	-60*	-2%
O=C(NCc1ccccn1)C1CC(c2ccccc2O)=NO1 (stereo unspecified)	5%	8%	-11%	6%	0	2%
CCc1noc(C)c1C(=O)Oc1ccc(N(C)S(=O)(=O)c2ccccc2)cc1	?	23µM*	16µM*	-12%	?	0%
CCCCCCN1C[C@H](n2cc(-c3ccc(F)cc3)nn2)[C@@H](O)C[C@@H]1c1ccc(Cl)cc1	nt	?	16µM*	?	-104*	?
CCN1C(C(=O)c2ccccc2)=C(OC(=O)COc2ccc(C)cc2)c2ccccc2S1(=O)=O	nt	?	16µM*	nt	nt	nt
COC(=O)CCCC(=O)NCC1(N(C)Cc2ccccc2)Cc2ccccc2C1	-18%	3%	?	13%	26	11%
O=C(N/N=C(/CC(=O)c1cccs1)C(F)(F)F)c1ccc(O)cc1	2%	22%	-25%	-12%	29	-21%
Cc1ccccc1NC(=O)c1ccc(NS(=O)(=O)c2cc(C(C)(C)C)cc(C)c2C)cc1	-16%	?	15µM*	?	-20	?
COc1ccc2nc(NC(=O)CSC(C)C(=O)Nc3cc(C)on3)sc2c1 (stereo unspecified)	?	12%	-28%	-11%	10	3%
CC1(C)NC(=O)N(CCCCOc2ccccc2[N+](=O)[O-])C1=O	1%	nt	nt	nt	nt	nt
CC1=NN(c2ccccc2)C(=O)/C1=C/c1c(O)n(-c2ccc(F)cc2)[nH]c1=O	?	-10%	-21%	-8%	-29	2%
C[C@H]1CN=C(Nc2ccccc2)N1CC1CCCCCC1	7%	18µM*	13µM*	1%	-24	8%
CCOc1ccc(-c2cc3c(=O)n(Cc4nc(-c5ccc(OCC)c(OC)c5)oc4C)ccn3n2)cc1Cl	nt	-6%	-2%	nt	nt	nt
CC(=O)Nc1ccccc1-c1nc2ccc(C(=O)N3CCN(c4ccccc4)CC3)cc2[nH]c1=O	-5%	-17%	-21%	1%	13	0%
Cc1nc2ccc(S(=O)(=O)NCC(=O)NC(C)c3ccccc3)cc2s1 (stereo unspecified)	9%	-5%	1%	1%	5	-2%
Cc1ccc(C)c(-n2c(N)c(C#N)c3nc4ccccc4nc32)c1	nt	-22%	-16%	nt	nt	nt
COc1cccc(/C=C2\Oc3cc(OCC(=O)N4Cc5ccccc5C[C@H]4C(=O)O)ccc3C2=O)c1	6%	-29%	?	2%	14	0%
